Measured values from PubChem BioAssay AID1026 (Columbia University Molecular Screening Center, 2008).

target: Bifunctional epoxide hydrolase 2 (Homo sapiens) (UniProt P34913); assay: sEH inhibitor concentration-response potency, dose response, biochemical, human sEH, fluorescence, Infinite200 (AID 1026); details: recombinant human sEH, fluorogenic substrate, at 0.2 µM, active compounds read high
Sequence (P34913 whole entry, looked up): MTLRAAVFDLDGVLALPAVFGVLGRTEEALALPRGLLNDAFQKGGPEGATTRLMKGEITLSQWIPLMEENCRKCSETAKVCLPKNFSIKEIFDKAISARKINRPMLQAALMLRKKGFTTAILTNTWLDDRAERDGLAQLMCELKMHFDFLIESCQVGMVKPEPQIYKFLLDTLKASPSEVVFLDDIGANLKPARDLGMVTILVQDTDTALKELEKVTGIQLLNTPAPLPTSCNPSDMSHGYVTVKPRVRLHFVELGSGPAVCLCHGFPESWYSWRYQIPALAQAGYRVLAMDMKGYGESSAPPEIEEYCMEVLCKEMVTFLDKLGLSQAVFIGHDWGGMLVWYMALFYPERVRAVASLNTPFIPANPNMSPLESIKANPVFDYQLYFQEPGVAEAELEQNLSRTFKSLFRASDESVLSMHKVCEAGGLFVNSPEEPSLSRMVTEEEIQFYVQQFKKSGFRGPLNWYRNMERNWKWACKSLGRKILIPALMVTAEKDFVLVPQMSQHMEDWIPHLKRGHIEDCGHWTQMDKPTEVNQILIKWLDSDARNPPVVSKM

inhibition, inactive:
NNC(=O)c1cccc(COc2cccc(Br)c2)c1 37.1%
Cc1cc2nc(-c3ccc(SCC(=O)N4CCc5ccccc54)nc3)[nH]c2cc1C 56.7%
COc1ccc(CCNC(=O)c2ccc3c(c2)NC(=O)C(N2CCOCC2)S3)cc1OC (stereo not given) 49.2%
O=C(CSCc1ccc(Cl)cc1)N/N=C/c1ccc(Cl)cc1Cl 55.6%
CCc1c(C)nc2ncnn2c1N1CCC(C(=O)Nc2ccc(C)cc2)CC1 44.3%
O=C(CCCN1C(=O)c2ccccc2C1=O)Nc1ccc(S(=O)(=O)N2CCCCC2)cc1 58%
CCn1c(C(=O)N2CCC(C(=O)NCCCSC3CCCCC3)CC2)cc2sccc21 61.7%
O=C(NC1CCCCC1)NC1CC2CCC(C1)N2Cc1nnnn1Cc1ccc2c(c1)OCO2 (stereo not given) 74.2%
CCOc1ccc(NC(=O)NCCCSC2CCCCC2)cc1 54.6%
Cc1noc(C)c1COc1cccc(C(=O)NCc2ccccc2Cl)c1 52.4%
CCCCCC(=O)Nc1ccc2oc(-c3ccncc3)nc2c1 31.2%
COCCNC(=O)CN1CCC(NC(=O)Nc2ccc(C(F)(F)F)cc2)CC1 54.7%
CCC(CC)NC(=O)COC(=O)c1ccc(OCC(=O)Nc2ccccc2OC)c(OC)c1 48.6%
CC(=O)NC(=S)Nc1ccc(NC(=O)COc2ccc(Cl)cc2Cl)cc1 44.2%
O=C(Nc1ccc(Cc2ccncc2)cc1)C1CCC(N2C(=O)C3C4C=CC(C5CC45)C3C2=O)CC1 (stereo not given) 56.4%
CC(=O)NC1CC2CCCC(C1)N2C(=O)Nc1ccc(Cl)c(C(F)(F)F)c1 (stereo not given) 41.4%
Cc1ccc(N(CC(=O)NC2CCCCC2)C(=O)c2ccc(C)s2)cc1 43.7%
CCOc1ccc(NC(=O)NCC2CCN(c3ccc(OC)cc3)C2)cc1 (stereo not given) 26.9%
NS(=O)(=O)c1ccc(CNC(=O)/C=C/c2c(Cl)cccc2Cl)cc1 51.6%
O=C1CSc2ccc(C(=O)NCCC3=CCCCC3)cc2N1 51.9%
CC1CCCN(S(=O)(=O)c2ccc(C(=O)Nc3nnc(-c4ccccc4Cl)o3)cc2)C1 (stereo not given) 58%
COC(=O)[C@@H](NC(=O)NCc1ccccc1Cl)C(C)C 61.5%
CC(C)(C)c1cnnn1-c1ccc(NC(=O)c2ccc3c(c2)OCO3)cc1 68.6%
COc1ccccc1NS(=O)(=O)c1cccc(C(=O)NN)c1 42.3%
O=C(NCCc1c[nH]c2ccccc12)C1CCC(Cn2c(=S)[nH]c3ccccc3c2=O)CC1 (stereo not given) 72.7%
COc1cccc(CNC(=O)C2CCC(CNS(=O)(=O)c3cccc4nsnc34)CC2)c1 (stereo not given) 50.1%
CCN(CCCNC(=O)CCCCn1c(=O)[nH]c2ccccc2c1=O)c1ccccc1 38.1%
Cc1cc2cc(CNC(=O)NC3CCCCC3)ccc2[nH]1 60%
O=C(CCC1CCCCC1)NNC(=O)NC12CC3CC(CC(C3)C1)C2 59.2%
O=C(NCCC1=CCCCC1)c1ccc2c(c1)N(Cc1ccccc1)C(=O)CS2 52.3%
O=C(NCC1CCCC(CNC(=O)N2CCc3ccccc32)C1)N1CCc2ccccc21 (stereo not given) 60.4%
O=C(Nc1ccc2c(c1)nc1n2CCN(Cc2ccccc2)C1)NC1CCCCC1 58.4%
COc1ccc(-c2nc3cc(NC(=O)Cc4ccc(OC)c(OC)c4)ccc3o2)cc1 52.1%
O=C(CCCCCn1c(=S)[nH]c2ccccc2c1=O)NCc1ccc2c(c1)OCO2 59.3%
Cc1nc2cc(NC(=O)NCCC3=CCCCC3)ccc2o1 45%
CC(Cc1cccs1)NC(=O)Nc1ccc(Cl)cc1 (stereo not given) 60.6%
O=C(NCCC1=CCCCC1)C1CCCN(S(=O)(=O)c2ccccc2)C1 (stereo not given) 48.7%
O=C(N[C@@H](Cc1ccccc1)C(=O)NC1CCCCCC1)c1ccco1 36.3%
O=C(Cc1ccc(Cl)cc1)Nc1ccc(N2CCN(C(=O)c3ccco3)CC2)c(Cl)c1 64.8%
CCN(CCNC(=O)C1CCN(Cc2nc(-c3ccc(Cl)cc3)oc2C)CC1)c1ccccc1 36.3%
